In PubChem BioAssay AID504333 (National Center for Advancing Translational Sciences (NCATS), 2011) one finds Potency data, which are given here for 96 compounds.

Several values for one entry are separate records, joined by “and”; a condition that tells them apart may be missing. Identical values can stand only once. The campaign covered roughly 360,000 compounds. About 16,000 (4.4%) were called active. Another 9% or so got no clear call; they are omitted. Calls follow the shape of the dose curve; as a rule, active = well fitted inhibition curve with a large enough effect; inconclusive = small, poorly fitted or top-dose-only effect; inactive = no such curve, though single readings can be large or run the other way. The entries come from a sample that favours actives as a whole. Entries that show only a call come without a potency. Where a structure was tested more than once in an assay, its records may differ in their call.
Potency is read from the fitted curve at half-maximal effect.

The test deals with Bromodomain adjacent to zinc finger domain protein 2B (Homo sapiens) (UniProt Q9UIF8). The experiment in a line: qHTS Assay for Inhibitors of BAZ2B. Also: nearly all actives have a fitted effect of over 60% in size. Particulars: AlphaScreen BAZ2B-H3K14Ac peptide displacement; series mostly up to 114 µM. The procedure, abridged: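 Protein-peptide AlphaScreen: BAZ2B 50 nM, b-H3K14Ac 50 nM, 1x PBS pH 7.4 + 0.01% Tween-20. Preincubation 30 min RT; cpd 30 min RT (top 110 uM); beads 20 min RT, light-protected.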
Chain of Bromodomain adjacent to zinc finger domain protein 2B (Homo sapiens) (Q9UIF8 whole entry, looked up, the tested form may be a part): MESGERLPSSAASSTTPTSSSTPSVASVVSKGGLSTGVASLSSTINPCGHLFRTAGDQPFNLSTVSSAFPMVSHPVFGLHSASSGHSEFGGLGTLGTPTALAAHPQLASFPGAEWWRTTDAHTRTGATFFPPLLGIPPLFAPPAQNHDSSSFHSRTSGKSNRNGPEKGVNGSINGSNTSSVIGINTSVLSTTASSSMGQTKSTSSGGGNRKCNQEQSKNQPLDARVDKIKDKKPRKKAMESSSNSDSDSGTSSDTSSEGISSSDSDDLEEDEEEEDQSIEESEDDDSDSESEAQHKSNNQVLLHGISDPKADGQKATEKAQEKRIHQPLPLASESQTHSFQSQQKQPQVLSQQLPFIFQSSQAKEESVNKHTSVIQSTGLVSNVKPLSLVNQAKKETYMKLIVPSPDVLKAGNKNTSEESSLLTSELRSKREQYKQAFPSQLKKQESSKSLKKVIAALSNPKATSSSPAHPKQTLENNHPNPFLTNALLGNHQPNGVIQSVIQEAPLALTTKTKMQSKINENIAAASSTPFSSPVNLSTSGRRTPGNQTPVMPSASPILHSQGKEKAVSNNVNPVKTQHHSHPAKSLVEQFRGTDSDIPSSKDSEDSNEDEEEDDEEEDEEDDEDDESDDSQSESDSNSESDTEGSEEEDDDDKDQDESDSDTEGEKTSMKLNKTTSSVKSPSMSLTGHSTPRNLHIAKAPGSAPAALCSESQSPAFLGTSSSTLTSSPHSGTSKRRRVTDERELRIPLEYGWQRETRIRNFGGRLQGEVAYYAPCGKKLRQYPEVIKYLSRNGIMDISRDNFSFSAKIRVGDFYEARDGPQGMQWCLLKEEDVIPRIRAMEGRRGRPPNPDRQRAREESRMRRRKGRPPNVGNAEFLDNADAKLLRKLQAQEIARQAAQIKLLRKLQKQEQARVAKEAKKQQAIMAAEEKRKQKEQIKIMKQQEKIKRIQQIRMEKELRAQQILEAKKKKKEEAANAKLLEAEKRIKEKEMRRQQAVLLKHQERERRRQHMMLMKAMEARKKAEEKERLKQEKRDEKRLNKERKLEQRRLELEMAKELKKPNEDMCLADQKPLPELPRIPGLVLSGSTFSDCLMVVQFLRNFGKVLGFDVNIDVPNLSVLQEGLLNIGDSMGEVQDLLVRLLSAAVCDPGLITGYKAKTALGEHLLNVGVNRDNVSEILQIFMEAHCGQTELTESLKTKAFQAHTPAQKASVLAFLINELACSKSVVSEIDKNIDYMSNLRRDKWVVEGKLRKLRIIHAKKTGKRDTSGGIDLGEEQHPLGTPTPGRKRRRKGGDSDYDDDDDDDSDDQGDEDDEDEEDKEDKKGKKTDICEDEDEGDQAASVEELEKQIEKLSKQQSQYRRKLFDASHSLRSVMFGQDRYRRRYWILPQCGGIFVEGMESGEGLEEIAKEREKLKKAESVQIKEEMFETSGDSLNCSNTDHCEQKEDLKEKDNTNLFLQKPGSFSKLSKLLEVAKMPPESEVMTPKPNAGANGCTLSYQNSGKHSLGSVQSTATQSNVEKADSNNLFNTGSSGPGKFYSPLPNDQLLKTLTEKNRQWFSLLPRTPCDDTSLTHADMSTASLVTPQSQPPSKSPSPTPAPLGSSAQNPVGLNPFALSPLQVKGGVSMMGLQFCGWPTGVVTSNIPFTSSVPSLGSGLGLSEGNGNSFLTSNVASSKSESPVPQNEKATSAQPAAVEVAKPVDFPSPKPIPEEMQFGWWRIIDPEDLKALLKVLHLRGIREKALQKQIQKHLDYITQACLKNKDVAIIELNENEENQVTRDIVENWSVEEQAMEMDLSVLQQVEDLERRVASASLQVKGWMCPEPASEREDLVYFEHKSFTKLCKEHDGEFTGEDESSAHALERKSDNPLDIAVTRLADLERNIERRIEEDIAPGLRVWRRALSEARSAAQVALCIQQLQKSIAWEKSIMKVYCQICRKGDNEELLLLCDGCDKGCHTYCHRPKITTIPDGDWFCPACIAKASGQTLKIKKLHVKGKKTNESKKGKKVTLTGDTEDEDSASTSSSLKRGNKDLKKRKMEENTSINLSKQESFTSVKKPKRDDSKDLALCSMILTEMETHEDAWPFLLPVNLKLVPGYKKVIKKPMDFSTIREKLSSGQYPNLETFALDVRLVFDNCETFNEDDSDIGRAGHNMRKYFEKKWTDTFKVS
In general terms: In qHTS, concentration-response curves come from the screen itself.
Turning to `CC(=O)c1cc(-c2ccccc2)n(CC(=O)NC2CCCCC2)c1C`, the Potency entry is “inactive”.
For the compound `Cc1cccc(-c2nnc(SCC(=O)N3CCCc4ccccc43)o2)c1`, the Potency entry was “inactive”.
On to `CCC1(C)CC(=O)c2c(ccc3oc(C(=O)Nc4ccc(C(C)=O)cc4)c(C)c23)O1` (stereo unspecified), for which the Potency entry is “inactive”.
In the case of `Cc1ccc(-n2[nH]c(C)c(/C=N/N3C(=O)c4cccc5cccc(c45)C3=O)c2=O)cc1` it was “inactive”; in that of `COc1ccccc1/C=N/N1CCN(Cc2ccccc2Cl)CC1`, 44.7 µM (active).
For `Oc1ccc(N=Nc2nccs2)c(O)c1`, the Potency is 25.1 µM (active).
On to `CC(C)(C)c1cc(C(=O)N/N=C/c2ccc([N+](=O)[O-])s2)n[nH]1`, for which the Potency result was “inactive”.
Regarding `O=C(CSc1ncn[nH]1)NCc1ccc2c(c1)OCO2`, the Potency entry was “inactive”.
In the case of `CC(C)(C)NC(=O)C(=O)NN=C1CCCCCCC1`, the Potency result is “inactive”.
For the compound `N#Cc1nc(COc2ccc(Cl)cc2)oc1N1CCCC1`, the Potency is 39.8 µM (active).
As to `COc1ccc(-c2nc3ccccc3c(=O)n2CCc2ccc(O)cc2)cc1`, the Potency result is “inactive”.
For the compound `Cc1ccc(C)c(Cn2c(C)c(CNCc3ccc(F)cc3)c(C(=O)O)c2C)c1`, the Potency entry is “inactive”.
Take `Cc1ccccc1C(=O)Nc1cc(C)c(O)c(-c2nc3ccccc3o2)c1`: the Potency result was “inactive”.
In the case of `CC1CCC(NC(=O)CNC(=O)c2ccc3ccccc3c2)CC1` (stereo unspecified) it was “inactive”; in that of `O=C(Cn1nc(Cc2cccnc2)c2ccccc2c1=O)N1CCN(c2ccccc2F)CC1`, “inactive”.
For the compound `Cc1ccc(-n2c(SCC(=O)Nc3cccc(F)c3)nc3c(oc4ccccc43)c2=O)cc1C`, the Potency result was “inactive”.
Turning to `Cc1cc(C)cc(Nc2ncnc3onc(-c4ccc(F)cc4)c23)c1`, the Potency result is “inactive”.
On to `COc1ccc(OC)c(NC(=O)CSC2=Nc3ccccc3C3=NC(CC(=O)NCc4ccc(F)cc4)C(=O)N23)c1` (stereo unspecified), for which the Potency entry was “inactive”.
On to `COc1ccc(-c2nc(CN3CCC(C(=O)NCCN(CC(C)C)CC(C)C)CC3)c(C)o2)cc1OC`, for which the Potency entry was “inactive”.
For the compound `O=S(=O)(N/N=C\c1cccn1-c1ccccc1)c1ccc2ccccc2c1`, the Potency was 35.5 µM (active).
On to `Cc1cccn2c(=O)c(C(=O)NC(C)c3ccccc3)cnc12` (stereo unspecified), for which the Potency result was “inactive”.
For the compound `Cc1ccc(S(=O)(=O)N2[C@@H](c3ccccc3F)C(C(=O)O)=CC[C@H]2c2ccc(Cl)cc2)cc1`, the Potency result was “inactive”.
For the compound `O=C(CC1Oc2ccc(Cl)cc2NC1=O)NCc1ccccc1` (stereo unspecified), the Potency result is “inactive”.
For `Cc1cccc(-n2ncc(C(=O)N3CCN(c4ccc(Cl)cc4)CC3)c2C2CCN(C(=O)OC(C)(C)C)CC2)c1`, the Potency result was “inactive”.
Consider `Cc1c(C)c(C)c(S(=O)(=O)NCCc2ccccn2)c(C)c1C`, for which the Potency result was “inactive”.
In the case of `Cc1ccc(C(=O)N/N=C\c2cc(Br)c(Br)o2)cn1` it was 50.1 µM (active).
`CCOc1cccc(NC(=O)CSc2ncc(-c3ccc(Cl)cc3)[nH]2)c1`: the Potency entry is “inactive”.
Take `Cc1ccc(C)c(N2C(=O)N(Cc3c(F)cccc3Cl)c3ccccc3S2(=O)=O)c1`: the Potency entry was “inactive”.
Take `Cc1nc(NC(=O)c2cccc(Cl)c2)sc1-c1csc(Nc2cccc(Cl)c2)n1`: the Potency result is “inactive”.
Consider `CCc1ccc(OCC(=O)N(Cc2ccccc2)C2CCS(=O)(=O)C2)cc1` (stereo unspecified), for which the Potency result is “inactive”.
In the case of `COc1ccccc1CNC(=O)Cn1nc(C)c2nn(-c3ccc(Cl)cc3)c(C)c2c1=O` it was “inactive”; in that of `COc1ccc(-c2csc(Nc3ccc(O)cc3)n2)cc1`, 35.5 µM (active).
Take `Cc1ccsc1/C=N/Nc1ccc(Cl)nn1`: the Potency result is “inactive”.
Turning to `COc1ccc(C2C(C#N)=C(N)Oc3n[nH]c(C)c32)cc1CN1CCN(c2ccc(F)cc2)CC1` (stereo unspecified), the Potency was 50.1 µM (active).
As for `Cc1cc(C)c(C2C3=C(Nc4c2c(C)nn4-c2ccccn2)c2ccccc2C3=O)c(C)c1` (stereo unspecified), the Potency was 10 µM (active).
Turning to `COc1ccccc1-c1cc(C(F)(F)F)nc(S(=O)(=O)CCCC(=O)Nc2ccc(F)cc2F)n1`, the Potency entry is “inactive”.
In the case of `CN(C)c1ccc(C(CNC(=O)c2ccc(F)cc2)c2c[nH]c3ccccc23)cc1` (stereo unspecified), the Potency is 12.6 µM (active).
`Cc1oc2ccc(O)c(CN3CCOCC3)c2c1C(=O)Nc1cccc(Cl)c1C`: the Potency entry was “inactive”.
The value for `CCN(CC)c1nn2c(=O)c(C(=O)NCCc3ccccc3)cnc2s1` was “inactive”; that for `CS(=O)(=O)c1ccc2c(c1)SC1=NC(=O)/C(=C/c3ccco3)C(=N)N12` was 50.1 µM (active); that for `CCOc1ccc2oc(=O)cc(CN3CCN(C(=O)c4ccc(F)cc4)CC3)c2c1` was “inactive”.
The value for `O=C(/C=C/c1ccccc1)Nc1cc(-c2nc3cc(Cl)ccc3o2)ccc1Cl` was “inactive”.
Consider `CCN(CCCNC(=O)c1ccc2c(c1)NC(=O)CN2C)c1cccc(C)c1`, for which the Potency was 50.1 µM (active).
Consider `COc1ccc(Cl)cc1NC(=O)C(C)Sc1nc2c(c(=O)[nH]1)CCCC2` (stereo unspecified), for which the Potency result is “inactive”.
In the case of `Cc1csc2nc(COC(=O)c3ccc(NC(=O)COc4ccccc4F)cc3)cc(=O)n12`, the Potency entry is “inactive”.
The value for `COc1ccc(CCNC(=O)NS(=O)(=O)c2ccc(C)cc2)cc1OC` was “inactive”; that for `Cc1ccc(NC(=O)COc2ccc(/C=N\NC(=O)c3cccnc3)cc2)cc1C` was 56.2 µM (active).
As for `COc1ccc(NC(=O)c2sc3nc[nH]c(=O)c3c2C)cc1`, the Potency entry is “inactive”.
As for `O=C(CSc1ncc(S(=O)(=O)c2ccc(Br)cc2)c(=O)[nH]1)Nc1ccc2c(c1)OCCO2`, the Potency result was “inactive”.
On to `Cc1ccc(C(=O)Nc2cc3c(cc2N2CCCC2)n(C)c(=O)c(=O)n3C)cc1`, for which the Potency entry is “inactive”.
As for `COc1ccc(-c2onc(C)c2C)cc1S(=O)(=O)NCC1CCN(Cc2cccc(F)c2)CC1`, the Potency result is “inactive”.
In the case of `Cc1onc(-c2ccc(F)cc2F)c1C(=O)Nc1cccc(C(F)(F)F)c1`, the Potency entry was “inactive”.
Take `O=C(CNC(=O)c1ccc(F)cc1)c1ccccc1`: the Potency entry is “inactive”.
In the case of `CN(NS(=O)(=O)c1cccs1)c1ncc(C(F)(F)F)cc1Cl`, the Potency was 56.2 µM (active).
In the case of `N#C/C(=C/c1ccc(N2CCOCC2)o1)C(=O)N1CCOCC1` it was “inactive”; in that of `CCOc1ccc(OCC)c(NS(=O)(=O)c2ccc3[nH]c(=O)ccc3c2)c1`, “inactive”.
Turning to `Cc1ccc2oc(=O)c3cnn(CC(=O)N4CCN(c5cccc(Cl)c5)CC4)c3c2c1`, the Potency entry is “inactive”.
Consider `C/C(=N\NC(=O)Cc1ccc(Br)cc1)c1cccnc1`, for which the Potency result is “inactive”.
Turning to `COc1cccc(C(=O)Nc2ccc3oc(-c4ccc5ccccc5c4)nc3c2)c1`, the Potency entry is “inactive”.
Consider `Cc1cc(=O)n(C)c(=O)n1CCCNc1ccccc1`, for which the Potency was 50.1 µM (active).
For the compound `CCOc1ccc(CCNC(=O)c2csc3c2CCCCC3)cc1`, the Potency result was “inactive”.
In the case of `Nc1nnnn1/N=C/c1cccs1`, the Potency entry is “inactive”.
As for `COc1cccc(NC(=O)Nc2ccc3c(c2)N(C)C(=O)c2ccccc2S3)c1`, the Potency result was “inactive”.
As to `CCN(CC)c1ccc(NC(=O)CN2C(=O)NC3(CCc4ccccc43)C2=O)cc1` (stereo unspecified), the Potency result is “inactive”.
In the case of `O=[N+]([O-])c1cc(C(F)(F)F)ccc1NN=C1CCCC1`, the Potency is 10 µM (active).
The value for `CCOc1ccc(S(=O)(=O)c2cn(Cc3ccccc3)c3ccc(OCC)cc3c2=O)cc1` was “inactive”; that for `O=C(O)c1ccc2c(c1)C(=O)N(NC(=O)c1ccc(O)cc1)C2=O` was “inactive”; that for `COc1ccccc1CNC(=O)c1ccc(CS(=O)(=O)c2ccccc2)o1` was “inactive”.
The value for `O=C(c1ccc(C(F)(F)F)cc1)N1CCC(c2nc(-c3ccc(S(=O)(=O)N4CCCC4)cc3)no2)CC1` was “inactive”.
For `Cc1cccc(OCCCC(=O)Nc2sc3c(c2C(N)=O)CCC(C)C3)c1` (stereo unspecified), the Potency result is “inactive”.
Consider `COc1ccc(NC(=O)CSc2nc(C)cs2)cc1`, for which the Potency entry was “inactive”.
`Cc1ccc(OCCCC(=O)N2CCOCC2)c(C)c1`: the Potency result is “inactive”.
Regarding `O=C(NC1CCCCC1)c1ccc2c(c1)N(Cc1ccc(Cl)cc1)C(=O)c1ccccc1S2=O` (stereo unspecified), the Potency entry was “inactive”.
In the case of `O=C(COc1ccccc1[N+](=O)[O-])NC1CC1`, the Potency result was “inactive”.
`COc1ccccc1/C=C/C=N/NC(=O)CN1CCN(Cc2ccccc2)CC1`: the Potency result was “inactive”.
The value for `CCOC(=O)Cc1csc(NC(=O)CSc2ccc(Br)cc2)n1` was “inactive”.
In the case of `CC1=C(c2ccc(C)c(C)c2)S(=O)(=O)NC1=NCc1ccccc1Cl` it was “inactive”; in that of `CN1OC(COC(=O)c2ccc(Cl)cc2)CC1c1ccccc1` (stereo unspecified), “inactive”; in that of `Cc1nn2c(=O)cc(COC(=O)CNC(=O)c3ccc(F)cc3)nc2s1`, “inactive”.
The value for `COC(=O)C1=CN(Cc2ccc(OC)cc2)C=C(C(=O)OC)C1c1ccc(O)c(OC)c1` was “inactive”; that for `Oc1ccccc1CN1CCN(C(c2ccccc2)c2ccccc2)CC1` was 50.1 µM (active); that for `Cc1cc(OCC(=O)NC2CCN(C)CC2)ccc1[N+](=O)[O-]` was “inactive”.
Consider `CC(C)c1ccc2c(c1)c(SC(C)(C)C)c(CC(C)(C)C(=O)O)n2Cc1ccc(Cl)cc1`, for which the Potency entry was “inactive and 50.1 µM (active)”.
Consider `COc1ccc(Cl)cc1C(=O)Nc1ccc(N(C)C(C)=O)cc1`, for which the Potency entry is “inactive”.
As to `Cc1ccc(C)c(N2CCN(C(=O)CN3C(=O)COc4ccc(S(=O)(=O)N5CCCCCC5)cc43)CC2)c1`, the Potency entry is “inactive”.
The value for `O=C(O)c1cscn1` was 20 µM (active); that for `Cc1cc(N2C(=O)C(O)=C(C(=O)c3ccc(C)o3)C2c2ccc(OCc3ccccc3)cc2)no1` (stereo unspecified) was “inactive”; that for `S=c1[nH]nc(-c2ccncc2)n1/N=C/c1ccccc1Cl` was “inactive”.
In the case of `CC(=O)N1CCN(CC(=O)Nc2ccc(SC(F)F)cc2)CC1` it was “inactive”; in that of `Cc1ccc(SCC(=O)Nc2ccc3oc(-c4ccccc4F)nc3c2)cc1`, “inactive”.
For `Cc1ccc(CNC(=O)Cn2c(=O)ccc3cc(S(=O)(=O)N4CCCC4)ccc32)cc1`, the Potency entry was “inactive”.
`COc1ccc(-c2cn3ccc(C)cc3n2)cc1`: the Potency result was “inactive”.
Turning to `Cc1nn(Cc2ccc(F)cc2)c(C)c1NC(=O)c1cc(CC(C)C)on1`, the Potency entry is “inactive”.
`Nc1ccc(-c2sc(N)nc2-c2ccccc2)cc1`: the Potency was 50.1 µM (active).
As to `CCOC(=O)c1cc(-c2ccc(OC)c(S(=O)(=O)Nc3ccc(OC)cc3OC)c2)on1`, the Potency entry is “inactive”.
For the compound `Cc1cc(NC(=O)C2CCC(CNS(=O)(=O)c3ccc(Br)s3)CC2)ccc1Br` (stereo unspecified), the Potency entry was “inactive”.
